Compounds with a hit are over-represented: about 11% of the library has one in this group of screens.
ERK AVP block = inhibitors of vasopressin-stimulated ERK signaling pathway; 0.99% of 72,000 active; Potency, µM (doses to about 57.5 µM), hits mostly inhibitors; AID 995; HEK293-V1b, vasopressin-stimulated pERK AlphaScreen; note: nearly all actives have a fitted effect of over 55% in size
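HEK293 cells stably expressing V1b receptor, seeded overnight in 1% FBS, were treated with compounds for 30 min at 37C, then stimulated 5 min with 25 nM vasopressin; phospho-ERK read by AlphaScreen SureFire after lysis.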
FLuc inh = inhibitors of firefly luciferase; P08659; purified firefly luciferase, luminescence, 8 min; Potency, µM (highest dose often 57.1 µM), usual class: inhibitors; 2.2% of 72,000 active; note: nearly all actives have a fitted effect of over 40% in size
Target sequence (P08659 whole entry, looked up): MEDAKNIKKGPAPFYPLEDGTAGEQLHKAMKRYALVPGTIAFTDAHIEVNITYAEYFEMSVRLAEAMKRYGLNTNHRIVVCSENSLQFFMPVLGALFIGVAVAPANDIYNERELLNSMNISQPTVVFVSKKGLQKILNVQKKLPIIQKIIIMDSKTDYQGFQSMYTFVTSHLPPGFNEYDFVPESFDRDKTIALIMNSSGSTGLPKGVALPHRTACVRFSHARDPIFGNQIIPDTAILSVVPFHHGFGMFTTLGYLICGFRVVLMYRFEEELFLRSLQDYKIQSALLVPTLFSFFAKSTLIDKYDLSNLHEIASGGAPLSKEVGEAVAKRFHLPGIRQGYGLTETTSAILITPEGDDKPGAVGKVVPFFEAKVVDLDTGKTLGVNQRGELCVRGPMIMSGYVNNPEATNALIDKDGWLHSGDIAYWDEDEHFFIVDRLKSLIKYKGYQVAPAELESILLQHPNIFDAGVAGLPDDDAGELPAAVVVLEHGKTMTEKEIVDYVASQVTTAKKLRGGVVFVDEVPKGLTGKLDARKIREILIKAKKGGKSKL
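Inhibition of light generation by firefly luciferase from ATP and luciferin was profiled with concentration-response curves per sample, ATP held at 10 uM within the enzyme's linear range. Plates were read by luminescence after an 8-minute ambient incubation.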
HSD17B inhib = blocks hydroxysteroid 17-beta dehydrogenase activity; Q99714; recombinant HSD17B10, NADH fluorescence kinetic; Potency, µM (top dose mostly 57.1 µM), actives largely listed as inhibitors; 7.6% of 75,000 active; AID 893;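 note: the protocol describes HADH2 (HSD17B10) and not the HSD17B4 of the title; nearly all actives have a fitted effect of over 70% in size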
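Activity followed as NADH fluorescence increase (ex 360, em 450 nm) every 30 seconds for 4 min, using final 90 uM beta-hydroxybutyryl CoA and 1 mM NAD+. Recombinant His-tagged enzyme, 20 nM, pH 9.0 Tris buffer, 15 min compound preincubation.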
ALOX15 inhib = inhibitors of human 15-lipoxygenase (ALOX15) | P16050 | purified 15hLO-1, xylenol orange hydroperoxide absorbance | Potency, µM (doses to about 57.1 µM), most hits filed as inhibitors | 1.4% of 74,000 active | AID 887; note: nearly all actives have a fitted effect of over 55% in size
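Purified human 15hLO-1 (40 nM) in 25 mM Hepes pH 7.5, 0.01% Triton X-100, preincubated 15 min RT with compound, then 50 uM arachidonic acid for 6 min. Hydroperoxide read by ferrous/xylenol orange, 30 min; 573/405 nm absorbance ratio gave progress.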
HADH2 inh = inhibitors of human HADH2 dehydrogenase | Q99714 | recombinant HADH2, NADH fluorescence, beta-hydroxybutyryl-CoA | Potency, µM (top dose mostly 57.1 µM), hits mostly inhibitors | 3.4% of 73,000 active | AID 886; note: nearly all actives have a fitted effect of over 60% in size
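20 nM HADH2 + cpd, 15 min RT; add 1 mM NAD+/90 uM beta-hydroxybutyryl-CoA; kinetic fluorescence 360/450 nm, 4 min. Tris-HCl pH 9.0, 0.01% Tween-20.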
PK Bst = modulators of Bacillus stearothermophilus pyruvate kinase; AID 361; purified pyruvate kinase, luminescence ATP production; ribose 5-phosphate activator present at AC10; Potency, µM; 1.2% of 51,000 active; in the data active = potency below about 11 µM; inconclusive = mostly about 12 µM to 25 µM;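 the screen sought inhibitors and activators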
Large screens that a line does not name were inactive. Unless noted, calls come from the whole dose curve; as a rule, active = well fitted curve in the direction sought with a large enough effect; inconclusive = small, poorly fitted or top-dose-only effect, or another doubt; inactive = no such curve, though single readings can be large; an effect the other way counts as inactive or inconclusive.

Cc1ccc(S(=O)(=O)N(CC(=O)N2CCOCC2)C2CCCCC2)cc1	none (no result: PK Bst)
O=C(Nc1ccc2oc(-c3cccnc3)nc2c1)c1cc2ccccc2o1	none (no result: PK Bst)
N#CC(=C1CCCC1)c1nc(-c2ccccc2O)cs1	FLuc inh 13µM, HSD17B inhib inconclusive, ALOX15 inhib inconclusive, PK Bst 7.7
Oc1cccc(Nc2ccccc2)c1	none (no result: FLuc inh, PK Bst)
c1ccc(C(c2ccccc2)N2CCC3(CCNCC3)CC2)cc1	none (no result: PK Bst)
Cc1[nH]nc2c1C(c1ccc(F)cc1)C1=C(CC(C)(C)CC1=O)N2 (stereo not given)	HSD17B inhib 32µM, HADH2 inh 32µM
Oc1ccc(-c2nc3ccccn3c2NCc2ccc3c(c2)OCO3)cc1	ERK AVP block inconclusive, HSD17B inhib 31.6µM (no result: PK Bst)
CC(C)C[C@@H](CC(=O)N[C@@H](CCC(=O)O)CC(=O)O)NC(=O)[C@@H]1CNCC[C@H]1NC(=O)C[C@@H](NC(=O)C[C@H](CO)NC(=O)[C@@H]1CNCC[C@H]1N)C(C)C	none (no result: ERK AVP block, FLuc inh, HSD17B inhib, ALOX15 inhib, PK Bst)
CCOC(=O)N1CCC(c2cc(=O)n3[nH]c(-c4ccccc4)cc3n2)CC1	HSD17B inhib 25µM (no result: PK Bst)
O=c1nc(-c2ccccc2)c2cc(Cl)ccc2[nH]1	HSD17B inhib 31.6µM (no result: PK Bst)
COc1ccc(-c2nnc(SCC(=O)Nc3cc(C)on3)n2N)cc1OC	none
COCCn1c(N)c(C(=O)OCc2ccccc2)c2nc3ccccc3nc21	HSD17B inhib 31.6µM, HADH2 inh 31.6µM
COc1ccc(-c2nc(-c3cccs3)c(-c3cccs3)[nH]2)cc1O	ERK AVP block inconclusive, HSD17B inhib 32µM, HADH2 inh inconclusive (no result: PK Bst)
COC(OC)[C@@H](C)[C@H](OC)[C@@H](C)[C@H](OC)c1ccccc1	none (no result: PK Bst)
CCOC(=O)C(C)n1nc(C)c2sc3ccccc3c2c1=O (stereo not given)	HSD17B inhib 20µM (no result: PK Bst)
COc1ccc(Br)cc1C1CC(=O)N2CN(C)CSC2=C1C#N (stereo not given)	HSD17B inhib inconclusive, ALOX15 inhib inconclusive, HADH2 inh 2µM (no result: PK Bst)
Cc1ccc2c(c1)c1c3n2CCN(C(=O)C2CC2)C3CCC1 (stereo not given)	ERK AVP block inconclusive, HSD17B inhib inconclusive, ALOX15 inhib inconclusive, HADH2 inh inconclusive (no result: PK Bst)
CCOC(=O)C1C(=O)CC(C)(O)C(C(=O)OCC)C1c1cc(Br)ccc1OC (stereo not given)	none
Cc1cc(-c2nc3ncccc3o2)ccc1N	FLuc inh inconclusive, HSD17B inhib 15.8µM, HADH2 inh inconclusive
CCc1cc2c(nc1CC)CCN(CC/C(C)=N/O[C@@H](C)CN1CCCc3nc(C)c(C)cc31)C2	none (no result: PK Bst)
Cc1ccc2c(c1)c1c(n2CC(O)CN2C(=O)CNC2=O)C(=O)CCC1 (stereo not given)	HSD17B inhib 32µM, HADH2 inh 25µM (no result: PK Bst)
COc1ccc(C(=O)N2CCC3(CC2)CCN(c2ccncc2)CC3)cc1	none (no result: PK Bst)
Cc1oc(C(=O)O)cc1COc1ccc2c(C)cc(=O)oc2c1	HSD17B inhib 25.1µM, HADH2 inh inconclusive
O=C(OC1CCCCC1)c1ccc2c(c1)C1C=CCC1C(C(=O)O)N2 (stereo not given)	HSD17B inhib 2.5µM, ALOX15 inhib 25µM, HADH2 inh 6.3µM (no result: FLuc inh)
O=c1c2ccccc2nc(-c2ccccc2)n1CCCN1CCOCC1	none
CCOc1ccc2nc(N3CCOCC3)nc(C)c2c1	FLuc inh 16µM, HSD17B inhib 6.3µM
Cc1nc(C)c2c(=O)cc(-c3ccccc3)[nH]c2n1	HSD17B inhib 31.6µM, HADH2 inh 31.6µM (no result: PK Bst)
Cc1ccc(S(=O)(=O)Nn2c(C)ccc2C)cc1	HSD17B inhib inconclusive, ALOX15 inhib 20µM, HADH2 inh inconclusive
CCOc1ccc(NC(=O)c2oc3ccccc3c2NC(=O)C(C)C)cc1	HSD17B inhib 32µM
O=C(c1ccncc1)N1CCC2(CC1)CCN(c1ccncc1)CC2	none (no result: PK Bst)
N#Cc1nc(-c2cccs2)oc1N1CCN(c2ccccc2)CC1	HSD17B inhib 32µM (no result: PK Bst)
Cc1cc(C)n2cc(CSc3nnc(-c4ccccc4)o3)nc2n1	HSD17B inhib 32µM
c1ccc(N2CCN(c3nc(NCc4ccco4)c4ccccc4n3)CC2)cc1	none (no result: ERK AVP block, HSD17B inhib, ALOX15 inhib, HADH2 inh)
C[C@@]12C(=O)OC(=O)[C@@]1(C)C1CCC2O1	ERK AVP block 3.2µM (no result: FLuc inh, HADH2 inh, PK Bst)
C=CCn1c(N)c(C(=O)OCCC)c2nc3ccccc3nc21	HSD17B inhib 25.1µM
Cc1ccc2[nH]c(-c3cccc(N)c3)cc2c1	FLuc inh 13µM, HSD17B inhib 25µM, HADH2 inh 4µM, PK Bst inconclusive
CC(C)=CCC/C(C)=C/CO/N=C1/C[C@@H](O)[C@@H](O)[C@@H]2[C@@H]3C(=O)N(C[C@@H]4CCCO4)C(=O)[C@H]3CC[C@H]12	HADH2 inh inconclusive (no result: PK Bst)
COC1C(O)COC1/C=C/c1ccccc1 (stereo not given)	none (no result: FLuc inh, PK Bst)
N#Cc1c(/N=C/c2cccs2)sc2c1CCC2	FLuc inh 10µM, PK Bst inconclusive
Clc1ccc(Nc2nc(NCCN3CCOCC3)nc(N3CCOCC3)n2)cc1	none (no result: PK Bst)
CC(C)CC(NC(=O)C1CCC(C)CC1)C(=O)N1CCN(c2ccccn2)CC1 (stereo not given)	HSD17B inhib 32µM (no result: PK Bst)
N#C[C@H](C(=O)O)C(c1c(Cl)cccc1Cl)[C@H](C#N)C(=O)O	none (no result: PK Bst)
CN(CCC(=O)O)S(=O)(=O)c1ccccc1	none (no result: PK Bst)
CC(C)(C)NC(=O)NC(=O)COc1ccccc1C#N	FLuc inh 20µM
Cc1nc2cc(-c3ccccc3)ccc2o1	FLuc inh 15.8µM (no result: PK Bst)
O=C(Nc1nc2ccccc2n1CCN1CCCC1)C1CCCCC1	none
C=CCN1C(=O)C(O)(CC(=O)c2ccc(N)cc2)c2ccccc21 (stereo not given)	none (no result: PK Bst)
NCC[C@H](N)C(=O)O	none (no result: PK Bst)
CCCS(=O)(=O)c1c(S(=O)(=O)CCC)c2cc(CC)ccn2c1C(=O)OC	none
COc1ccc(Cn2c(=O)[nH]c3cc(C(=O)NCCCN4CCCCC4)ccc3c2=O)cc1	HSD17B inhib 32µM
CC(C)[C@@H](CC(=O)N[C@@H]1CCNC[C@H]1C(=O)N[C@H](CC(=O)N[C@@H](CCC(=O)O)CC(=O)O)Cc1c[nH]c2ccccc12)NC(=O)C[C@H](CO)NC(=O)[C@@H]1CCCC[C@H]1N	none (no result: ERK AVP block, FLuc inh, HSD17B inhib, ALOX15 inhib, PK Bst)
O=C(NCc1ccco1)Nc1ccc2nsnc2c1	HSD17B inhib 25µM, ALOX15 inhib inconclusive, HADH2 inh 25µM (no result: PK Bst)
Cc1cc(NC(=O)CSc2ccc3nnc(-c4ccc(Cl)cc4)n3n2)no1	HSD17B inhib inconclusive
